Source: PubChem BioAssay AID588664 (The Scripps Research Institute Molecular Screening Center, 2011)
Out of some 360,000 compounds screened, about 1,400 (0.39%) were called active. The sample holds actives, similar compounds and a random draw of the others, so the mix is not that of the screen. Values without a mark were called inactive. Rule as the data show it: active = inhibition above about 5% (passing the limit was not always enough); inactive = the rest.

Biological target: Tyrosine-protein kinase ABL1 (Homo sapiens) + Ras and Rab interactor 1 (Homo sapiens) (UniProt P00519+Q13671)
Sequence (P00519 whole entry, looked up): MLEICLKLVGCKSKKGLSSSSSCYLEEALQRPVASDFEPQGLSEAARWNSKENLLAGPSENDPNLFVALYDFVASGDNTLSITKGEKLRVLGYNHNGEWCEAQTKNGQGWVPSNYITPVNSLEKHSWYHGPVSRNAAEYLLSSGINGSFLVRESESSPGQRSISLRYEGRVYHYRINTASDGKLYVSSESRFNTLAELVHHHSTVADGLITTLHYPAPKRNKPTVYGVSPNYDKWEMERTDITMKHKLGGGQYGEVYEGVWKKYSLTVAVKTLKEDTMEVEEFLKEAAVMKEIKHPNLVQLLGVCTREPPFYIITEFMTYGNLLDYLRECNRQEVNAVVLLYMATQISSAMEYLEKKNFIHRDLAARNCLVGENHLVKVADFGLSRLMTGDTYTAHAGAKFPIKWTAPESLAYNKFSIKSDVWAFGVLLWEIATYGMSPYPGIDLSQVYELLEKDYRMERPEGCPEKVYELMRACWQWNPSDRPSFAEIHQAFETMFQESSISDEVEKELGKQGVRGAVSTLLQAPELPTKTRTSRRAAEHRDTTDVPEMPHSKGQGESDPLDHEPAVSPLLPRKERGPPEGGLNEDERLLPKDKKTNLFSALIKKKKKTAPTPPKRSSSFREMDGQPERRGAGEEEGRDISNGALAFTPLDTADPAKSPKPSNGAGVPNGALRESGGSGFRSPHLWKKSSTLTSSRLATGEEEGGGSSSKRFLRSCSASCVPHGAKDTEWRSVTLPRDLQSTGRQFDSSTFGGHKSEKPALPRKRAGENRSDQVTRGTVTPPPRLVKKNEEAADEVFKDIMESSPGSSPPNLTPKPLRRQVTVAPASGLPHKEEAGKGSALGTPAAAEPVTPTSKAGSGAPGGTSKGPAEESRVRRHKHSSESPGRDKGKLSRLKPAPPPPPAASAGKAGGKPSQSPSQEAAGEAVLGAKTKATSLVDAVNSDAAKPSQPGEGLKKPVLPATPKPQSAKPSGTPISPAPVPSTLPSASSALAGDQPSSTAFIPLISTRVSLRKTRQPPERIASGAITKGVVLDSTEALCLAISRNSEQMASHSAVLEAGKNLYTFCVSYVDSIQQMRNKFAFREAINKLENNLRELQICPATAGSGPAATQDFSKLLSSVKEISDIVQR
Sequence (Q13671 whole entry, looked up): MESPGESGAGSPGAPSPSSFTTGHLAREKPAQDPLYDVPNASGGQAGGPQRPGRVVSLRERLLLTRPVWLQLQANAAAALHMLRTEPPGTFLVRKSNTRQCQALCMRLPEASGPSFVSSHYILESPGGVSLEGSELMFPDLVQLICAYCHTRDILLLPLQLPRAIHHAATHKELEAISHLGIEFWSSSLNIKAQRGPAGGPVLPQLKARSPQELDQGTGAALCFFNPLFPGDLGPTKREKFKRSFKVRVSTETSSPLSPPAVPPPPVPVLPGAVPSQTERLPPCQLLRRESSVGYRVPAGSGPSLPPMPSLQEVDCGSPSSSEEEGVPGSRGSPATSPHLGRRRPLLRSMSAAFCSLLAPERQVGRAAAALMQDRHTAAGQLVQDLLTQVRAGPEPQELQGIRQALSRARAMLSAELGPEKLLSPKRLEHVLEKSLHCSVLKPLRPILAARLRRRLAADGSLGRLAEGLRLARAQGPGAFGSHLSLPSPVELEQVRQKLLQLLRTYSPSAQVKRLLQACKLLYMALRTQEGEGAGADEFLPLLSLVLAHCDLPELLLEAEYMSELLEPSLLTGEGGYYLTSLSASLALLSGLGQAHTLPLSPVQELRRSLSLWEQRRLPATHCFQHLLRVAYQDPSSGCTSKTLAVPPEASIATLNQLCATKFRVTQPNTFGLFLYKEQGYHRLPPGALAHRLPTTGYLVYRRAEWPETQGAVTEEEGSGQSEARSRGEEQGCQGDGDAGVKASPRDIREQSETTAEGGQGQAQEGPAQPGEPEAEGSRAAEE
Assay: inhibitors of Rin1-Abl protein binding, primary screen, biochemical, TR-FRET (AID 588664)
Settings: at 7.35 µM, hits give high values

Compared with `CCC(C)C(=O)Nc1ccccc1N1CCN(c2ccc(F)cc2)CC1` (stereo unspecified), `Cc1cccc(C)c1NC(=O)CN1CCN(c2ccc(F)cc2)CC1` is higher in inhibition: 1.3% for the first, 2.38% for the second.

First: CCOC(=O)C1CCCN(C(=O)c2ccc(C)c(S(=O)(=O)N3CCCCC3)c2)C1 (stereo unspecified)
Second: CC(C)CCC(=O)Nc1cc(S(=O)(=O)N2CCOCC2)ccc1N1CCCC1
The inhibition of the first is higher: 2.16% for the first, -1.79% for the second.

First: Cn1nc([N+](=O)[O-])nc1Sc1ccc(C(C)(C)C)cc1
Second: Cc1noc(C)c1-c1nc(CSc2ccc(Cl)cc2)no1
The inhibition of the first is lower: -6.46% for the first, -1.19% for the second.

First: O=C(COC(=O)c1ccccc1F)Nc1cc(S(=O)(=O)N2CCOCC2)ccc1N1CCCC1
Second: CC(=O)Nc1ccc(NC(=O)CN2C(=O)COc3ccc(S(=O)(=O)N4CCCCC4)cc32)cc1
The inhibition of the first is lower: 0.95% for the first, 2.56% for the second.

Going from `O=C1NC[C@@H](c2ccccc2)OC(=O)[C@H](Cc2ccc(F)cc2)CC/C=C/C[C@H]1CC(=O)N(CCO)Cc1ccccc1` to `O=C1CC(Cc2ccccc2)C(=O)N1c1ccc(Cl)cn1` (stereo unspecified), the inhibition falls from -0.64% to -3.26%.

Compared with `Cc1nn(C)cc1S(=O)(=O)N1CCN(c2ccc(F)cc2)CC1`, `Cc1cc(=O)oc2cc(OCC(=O)N3CCN(c4ccc(F)cc4)CC3)c(Cl)cc12` is lower in inhibition: 1.17% for the first, -4.94% for the second.

First: CCOc1c2ccc(C(=O)NCc3ccc(OC(F)(F)F)cc3)cc2nn1C
Second: CCOC(=O)Cc1ncccc1C(=O)Nc1ccc(OC(F)(F)F)cc1
The inhibition of the first is higher: 3.17% for the first, -0.49% for the second.

First: COc1ccc(N(CC(=O)NC2CCCCC2)S(=O)(=O)c2c(C)[nH]c(=O)[nH]c2=O)cc1
Second: CN(C)c1ccc(CNC(=O)CN2C(=O)COc3ccc(S(=O)(=O)N4CCCC4)cc32)cc1
The inhibition of the first is lower: 0.98% for the first, 2.18% for the second.

Compared with `C=CCNC(=O)c1ccccc1NC(=O)c1ccc(Cl)c(S(=O)(=O)Nc2cccc(C)c2C)c1`, `Cc1ccc(C)c(NS(=O)(=O)c2ccc(OCC(=O)NCc3cccnc3)cc2)c1` is lower in inhibition: 3.96% for the first, 2.47% for the second.

Compared with `O=C(c1ccc(OC2CCN(C/C=C/c3ccc(F)cc3)CC2)cc1)N1CCCCC1`, `Cc1nn(C)c(Cl)c1CN1CCC(Oc2ccc(C(=O)N3CCCC3)cc2)CC1` is lower in inhibition: 4.14% for the first, -0.88% for the second.

Going from `COc1ccc(-c2cc(C(F)(F)F)n3nc(C(=O)N4CCOCC4)c(Cl)c3n2)cc1` to `COc1ccc(-c2c(C)nn3c(N4CCC(C(=O)N5CCCCC5)CC4)cc(C)nc23)cc1OC`, the inhibition falls from 0.58% to -0.97%.

Compared with `CCc1nnc(NC(=O)CSc2nc3ccccc3c(=O)n2CCCOC)s1`, `Cc1cccc(C)c1NC(=O)CSc1nc2c([nH]1)c(=O)n(C)c(=O)n2C` is lower in inhibition: 2.09% for the first, 0.29% for the second.

Going from `Cc1cc(C)c(C=NNc2nc3c([nH]2)c(=O)n(C)c(=O)n3C)c(C)c1` to `Cc1sc2ncn(CC(=O)NCCN(C)C)c(=O)c2c1S(=O)(=O)N1CCC(C)CC1`, the inhibition falls from 4.38% to -2.5%.

First: O=C(C=CC(=O)Nc1ccc(F)cc1F)Nc1ccc(F)cc1F
Second: O=C(NC(=S)Nc1ccc(Br)cc1F)C1CCCCC1
The inhibition of the first is lower: -1.65% for the first, 6.29% for the second.

First: O=C(CCN1C(=O)[C@H]2CC=CC[C@H]2C1=O)NCc1nc(-c2ccccc2)no1
Second: CCc1cc2c(NC(Cc3ccccc3)C(=O)O)ncnc2s1 (stereo unspecified)
The inhibition of the first is higher: 4.64% for the first, -0.92% for the second.

Compared with `C=C(Br)Cn1c(CCCC)nc2ccccc21`, `OCCNc1nc2ccccc2n1-c1ncnc2sc3c(c12)CCC3` is lower in inhibition: -1.26% for the first, -1.62% for the second.

Compared with `NS(=O)(=O)c1ccc(CCNC(=S)Nc2ccc(S(N)(=O)=O)cc2)cc1`, `CN(CC(=O)NCCc1ccc(S(N)(=O)=O)cc1)CC(=O)Nc1ccc(Cl)cc1` is higher in inhibition: -1.51% for the first, 2.85% for the second.

Compared with `c1ccc(Cc2nn3c(Cn4cnc5ccccc54)nnc3s2)cc1`, `O=C(c1ccc(-n2cnnn2)cc1)N1CCN(C(c2ccccc2)c2ccccc2)CC1` is lower in inhibition: 6.72% for the first, 1.41% for the second.

First: CCc1cc2c(NC3CCCC3)ncnc2s1
Second: CC(C)Nc1ncnc2c1ncn2[C@H]1CN(Cc2ccncc2)C[C@@H](CO)O1
The inhibition of the first is lower: -2.86% for the first, 3.54% for the second.

Going from `C[C@@H](NC(=O)[C@@H]1Cc2ccccc2CN1)C(=O)NC1CCCC1` to `CCOC(=O)c1cn[nH]c1NC(=S)Nc1ccccc1`, the inhibition falls from 0.01% to -0.64%.

Compared with `O=C(CN1CCN(c2ccc(Cl)cc2)CC1)NCc1cccs1`, `Cc1ccc(C2CC(c3cccc(Br)c3)n3nc(N)nc3N2)cc1` (stereo unspecified) is higher in inhibition: -1.08% for the first, 1.76% for the second.

Going from `COCCNc1ncnc2c1ncn2[C@H]1CN(Cc2ccc(OC)cc2)C[C@@H](CO)O1` to `Cc1ccc(C2CC(c3cccc(C)c3)n3nc(N)nc3N2)cc1` (stereo unspecified), the inhibition falls from -1.27% to -1.41%.

First: Cc1ccc(S(=O)(=O)CCC(=O)OCC(=O)N(C)C2CCS(=O)(=O)C2)cc1 (stereo unspecified)
Second: Cc1cccc(OCc2nnc(SCc3nc4cc(C(F)(F)F)ccc4c(=O)[nH]3)o2)c1
The inhibition of the first is higher: 6.74% for the first, 4.23% for the second.

`O=C(CNCc1ccco1)Nc1cc(S(=O)(=O)N2CCOCC2)ccc1N1CCCC1` was tested, and the inhibition was 5.51% (active).
In the case of `O=C(Nc1ccc(OC(F)(F)F)cc1)c1ccc2c(c1)no[n+]2[O-]`, the inhibition is reported as 6.4% (active).
`CC(=O)Nc1ccc(CN2CCC(Oc3ccc(C(=O)N4CCCC4)cc3)CC2)cc1` was tested, and the inhibition was 7.35% (active).
For `CC(CCO)Nc1nc2c([nH]1)c(=O)n(C)c(=O)n2C` (stereo unspecified), the inhibition was 7.16% (active).
In the case of `NS(=O)(=O)c1ccc(CCNC(=O)Nc2ccc(Cl)cc2)cc1`, the inhibition is reported as 7.48% (active).
For `CCc1cc2c(N3CCN(c4nnc(CC)s4)CC3)ncnc2s1`, the inhibition was 7.4% (active).
For `Oc1c(CN2CCN(c3ccc(F)cc3)CC2)cc(Cl)c2cccnc12`, the inhibition was 5.47% (active).
In the case of `OC[C@@H]1CN(Cc2ccc(Cl)cc2)C[C@H](n2cnc3c(NCc4ccncc4)ncnc32)O1`, the inhibition is reported as 7.27% (active).
With `Nc1nc2n(n1)C(c1ccco1)CC(c1ccc(Cl)c(Cl)c1)N2` (stereo unspecified) the inhibition was 6.57% (active).
In the case of `Cc1cccc(N(C)C(=O)CN2C(=O)COc3ccc(S(=O)(=O)N4CCCCCC4)cc32)c1`, the inhibition is reported as 9.47% (active).
